In the library only some 1.9% were active in any assay of this set; here they are far more common.
INS promoter inh – TRM-6 insulin promoter activity inhibition. inhibition, % at 2 µM. hit rate 0.9% among 130,000. TRM-6 cells (human fetal islet line), insulin promoter-eGFP reporter, imaging; reporter expression induced with tamoxifen. AID 1273;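 active = inhibition above the mean plus 3 SD, with well images judged a real hit on visual review, cut at about 60% in these data, passing the limit was not always enough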
Insulin prom up – MIN6 insulin promoter up-regulation | MIN6 insulin promoter-GFP reporter, high-content imaging; stronger effect = higher value | z-score at 5 µM | hit rate 0.3% among 190,000;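 active = z-score above 3 at 5 µM with at least 500 cells counted in the well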
Autophagy mod – alters autophagy in cells. MEF GFP-LC3 puncta imaging; test concentration mostly 10 µM. calls only at 10 µM (by protocol). hit rate 0.98% among 190,000;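 active = percentage of spot-positive cells more than 3 SD above its plate mean, without a fluorescence outlier flag or 80% toxicity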
Efa HMGR inh – inhibitors of class II HMG-CoA reductase from Enterococcus faecalis; purified E. faecalis HMGR, NADPH absorbance 340 nm kinetic; inhibition, % at 10 µM; hit rate 0.41% among 190,000; AID 1066;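 active = inhibition above a set limit, the median over all tested compounds plus 3 SD, cut at about 9.5% in these data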;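 also: enzyme runs in reverse so mevalonate oxidation gives rising NADPH absorbance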
Hits are given with their value; – = inactive; ? = inconclusive; · = no result given; + = active, no number.

SMILES	INS promoter inh	Insulin prom up	Autophagy mod	Efa HMGR inh
CCCC1=C(C(=O)OCC)C(c2ccncc2)n2ncnc2N1 (configuration not stated)	–	–	–	–
Cc1ccc2nc(/N=C(\N)NC(=O)N3c4ccccc4Sc4ccccc43)nc(C)c2c1	–	–	–	–
C=C(C)CSc1nc2nc(C)c(Br)cc2[nH]1	79	–	–	–
O=C(Nc1ccc2c(c1)OCO2)C1CCCN1C(=O)OCc1ccccc1 (configuration not stated)	–	–	–	–
COc1ccc(CCNC(=O)CCc2ccc(S(=O)(=O)NCC(C)C)cc2)cc1OC	·	–	–	–
COC(=O)CSc1nc2nc(C)c(Br)cc2[nH]1	–	–	–	–
CC(C)NC(=O)c1onc(CSc2ccc(C(C)C)cc2)c1C(=O)O	–	–	–	–
Cc1ccc(-c2cc3ccccc3nc2N2CCOCC2)cc1	·	–	+	–
O=C(NCCc1ccc(Cl)cc1)C1CCN(S(=O)(=O)c2ccc(Br)s2)CC1	·	·	–	–
Cc1c(CC=C(Cl)Cl)c(=O)[nH]c2c(C)cccc12	–	–	–	–
CN(C)c1ccc(/C=C2/SC(=O)N(CCN=C3NS(=O)(=O)c4ccccc43)C2=O)cc1	·	–	–	–
COC1(OC)N=C(NC(=O)Nc2ccccc2)C2(C#N)C(c3ccccc3)C12C#N (configuration not stated)	·	–	–	14
CCSc1nccc(-c2nn(-c3ccc(C)cc3)ccc2=O)n1	·	–	+	–
CCOc1ccc2nc(N3C(=O)/C(=C/c4ccccc4)NC3=S)sc2c1	·	–	+	–
Cc1cc(C)cc(NC(=O)C(=O)NCCCN2CCOCC2)c1	·	–	–	–
S=C1NC2=C(CCC/C2=C\c2ccccc2)C(c2ccccc2)N1 (configuration not stated)	–	–	–	–
CC(=O)Nc1ccc(NS(=O)(=O)c2ccccc2)cc1	·	·	+	–
CCCNCc1cc(OC)c(OCc2ccccc2)cc1Br	·	–	–	19.1
CCCCNc1nc(=S)n(-c2ccccc2)c(C)c1C(C)=O	·	–	–	–
CSc1nsc2nc(=O)c(/C=C3\C(C)=Nc4ccccc43)c(N)n12	·	–	–	–
O=C(CN(C(=O)CSc1nc2ccccc2o1)c1ccccc1F)NC1CCCCC1	–	–	–	–
COc1ccc2ccccc2c1/C=N/NC(=S)NCCN1CCOCC1	·	–	–	–
CC(=O)/C=C/n1c(=S)oc2ccccc21	–	–	+	–
O=C(Cn1cnc2ccccc21)c1ccc(Br)cc1	·	–	–	–
COc1ccc(/C=N/c2oc(C)c(C)c2C#N)c(OC)c1	·	–	+	–
SMILES	INS promoter inh	Insulin prom up	Autophagy mod	Efa HMGR inh
COc1ccccc1Sc1ccccc1/C=N/NC(N)=O	–	–	–	15.4
Cc1ccc(S(=O)(=O)c2c[nH]c3cc4c(cc3c2=O)OCO4)cc1	·	–	·	·
CCS(=O)CC(=O)Nc1c(-c2ccccc2)oc2ccccc2c1=O (configuration not stated)	·	–	·	·
N#CCSc1nnc(-c2sc3ccccc3c2Cl)o1	–	–	+	–
CCOC(=O)/C(=N\Nc1ccccc1[N+](=O)[O-])c1csc(N)n1	·	–	–	–
Nc1nc(SCC(=O)NCc2ccc3c(c2)OCO3)n[nH]1	65	–	–	–
O=C1Nc2ccccc2Oc2cc([N+](=O)[O-])cc(Oc3ccccc3)c21	–	–	+	–
Cc1nc2oc(C(=O)c3ccc(Br)cc3)c(N)c2c2c1COC(C)(C)C2	–	–	+	–
COc1ccc(C(=O)/C=C/NCc2ccc(F)cc2)cc1OC	·	–	·	·
CC(c1ccccc1)N1CCc2[nH]c(=S)[nH]c(=O)c2C1 (configuration not stated)	91	–	–	–
Cc1cccc(CSCCNC(=O)c2ccc(CN3CCOCC3)cc2)c1	71	–	–	–
CC1CCCC(NC(=O)COC(=O)CCSc2ccccc2)C1C (configuration not stated)	–	–	–	–
Cc1ccc(OCCn2cnc3cc([N+](=O)[O-])ccc3c2=O)cc1	·	–	+	–
O=C(CN1CCCCCC1)Nc1ccc(S(=O)(=O)N2CCOCC2)cc1	·	·	–	–
COc1ccc(Cn2nnnc2C(c2cccs2)N2CCOCC2)cc1 (configuration not stated)	100	–	–	–
Cc1cc(C)cc(OCc2nc3ncc(Br)cc3[nH]2)c1	–	·	+	·
CCCCCCCCNc1nc(Cl)nc(NCCN2CCOCC2)n1	·	–	+	–
COc1ccccc1OCCC(=O)OCC(=O)Nc1cc(S(=O)(=O)N2CCOCC2)ccc1Cl	–	–	–	–
CC(=O)Nc1sc(N)nc1-c1ccccc1	·	–	+	–
CCOc1ccc2nc(-c3ccccc3)[nH]c2c1	85.7	–	–	–
Cn1cccc1C(=O)C(=O)Nc1ccc(F)c(F)c1	–	–	–	–
COc1ccc(Nc2ccnc(Nc3ccc(OC)cc3)n2)cc1	–	–	–	–
Cc1ccccc1SCc1noc(C(=O)NC(C)C)c1C(=O)O	–	3.02	–	–
CC1(C)COC(c2coc3ccccc3c2=O)OC1	100	–	–	–
O=C(CN1CC(c2ccccc2)CC1=O)N/N=C/c1cc(Br)ccc1O (configuration not stated)	–	–	–	–
SMILES	INS promoter inh	Insulin prom up	Autophagy mod	Efa HMGR inh
Cc1ccc(NC(=O)CSc2nc3ccccc3c(=O)n2CCCC(=O)NCCCN2CCOCC2)cc1	·	·	–	–
O=C(NC1CCN(C(=O)Nc2ccccc2Cl)CC1)c1ccccc1	–	–	–	–
Cc1ccc(C(=O)C2CCN(CC(=O)N3CCN(c4ccc(F)cc4)CC3)CC2)cc1	–	·	–	–
COc1cc(N2CCCC2)c(OC)cc1/C=C(/C#N)c1ccc(Br)cc1	–	·	?	–
CCCc1n[nH]c2c1C(=O)C(C(=O)OC)C(C)(C)C2 (configuration not stated)	–	3.65	–	–
CC(=O)Nc1ccc(NC(=O)c2ccc(CSc3ccccc3)o2)cc1	81.8	–	–	–
C=CCSc1nnc(C)c(/C=C/Nc2ccc(Cl)cc2)n1	·	·	+	–
CCn1cc(C(=O)N2CCc3ccccc3C2)c(=O)c2cc(S(=O)(=O)N3CCCCC3)ccc21	–	–	+	–
COC(=O)c1c(C(=O)OC)c(-c2ccc(Cl)cc2)n2c1CS(=O)(=O)C2	–	–	–	–
O=C(CN1CCN(c2ccccc2)CC1)Nc1ccccc1Cl	–	–	–	–
COc1ccc(-c2c[n+]3c4n2CCCCC4=C(c2ccc(Br)cc2)C3)cc1	·	–	–	–
COc1ccc2cc(C)c3nnc(SCC(=O)Nc4nc(-c5ccccc5)cs4)n3c2c1	·	–	+	–
O=C(NCc1ccc2c(c1)OCO2)c1ccc2c(c1)OCO2	·	–	·	·
C/C(=N\N1CCN(C)CC1)c1ccc(OC(F)F)cc1	75	–	+	–
COc1ccc(CCc2nc(C)ccc2O)cc1	88.6	–	–	–
C/C(=N\N1CCN(C)CC1)c1ccc(Cl)c(Cl)c1	·	–	–	–
